Experimental data published in PubChem BioAssay AID1781 (National Center for Advancing Translational Sciences (NCATS), 2009).
Results filed as inconclusive are left out. Active and inactive are the calls of the source. Calls follow the shape of the dose curve; as a rule, active = well fitted curve in the direction sought with a large enough effect; inconclusive = small, poorly fitted or top-dose-only effect, or effect the other way, or another doubt; inactive = no such curve, though single readings can be large or run the other way.

Each compound was assayed against Pyruvate kinase PKLR (Homo sapiens) (UniProt P30613) (assay: Confirmation Concentration-Response Assay for Activators of Human Liver Pyruvate Kinase). Details: purified hPK-L, Kinase-Glo ATP luminescence, 1 h; series mostly up to 57.5 µM.
Sequence of Pyruvate kinase PKLR (Homo sapiens) (P30613 whole entry, looked up): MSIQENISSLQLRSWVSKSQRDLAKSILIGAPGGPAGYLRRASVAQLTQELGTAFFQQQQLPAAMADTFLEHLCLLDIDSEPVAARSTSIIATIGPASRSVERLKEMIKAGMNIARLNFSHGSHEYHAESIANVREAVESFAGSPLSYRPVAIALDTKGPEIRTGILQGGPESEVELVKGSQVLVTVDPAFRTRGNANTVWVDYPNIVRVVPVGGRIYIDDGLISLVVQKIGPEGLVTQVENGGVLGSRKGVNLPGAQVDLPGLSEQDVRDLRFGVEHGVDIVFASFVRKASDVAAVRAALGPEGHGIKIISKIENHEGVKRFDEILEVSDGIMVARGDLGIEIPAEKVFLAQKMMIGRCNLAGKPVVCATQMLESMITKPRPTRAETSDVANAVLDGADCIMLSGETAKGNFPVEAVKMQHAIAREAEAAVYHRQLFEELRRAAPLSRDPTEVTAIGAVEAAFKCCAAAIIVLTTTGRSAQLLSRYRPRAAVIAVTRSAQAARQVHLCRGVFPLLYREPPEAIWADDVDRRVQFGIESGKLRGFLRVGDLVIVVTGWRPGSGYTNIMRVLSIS
Description: Confirmatory assay NIH Chemical Genomics Center [NCGC] Matthew G. Vander Heiden, M.D., Ph.D. [Harvard Medical School, 77 Avenue Louis Pasteur, Boston, MA 02115] NCGC Assay Overview: Human pyruvate kinase liver (hPK-L) enzyme was supplied as a highly purified (>95% pure) preparation from Harvard Medical School and assayed for its ability to generate ATP from ADP using phosphoenolpyruvate (PEP) as a substrate. ATP generation was detected in a coupled reaction by luciferase-mediated luminescence, an ATP-dependent process. Pyruvate kinase substrates, PEP and ADP, were present in the assay at Km and approximately 10-fold below Km respectively. The enzyme was assayed at an intermediate level of activity to screen for both inhibitors and activators.
NCGC Assay Protocol Summary for L-isoform: Three uL of substrate mix (at r.t.) in assay buffer (50 mM Imidazole pH7.2, 50 mM KCl, 7 mM MgCl2, 0.01% Tween 20, 0.05% BSA) was dispensed into white solid bottom 1,536 well microtiter plates so that the final concentrations of substrates in the assay were 0.1 mM ADP and 0.5 mM PEP. 23 nL of compound were delivered by a pin tool and 1 uL of enzyme mix (final concentration of 0.1 nM) in assay buffer (4 degree Celsius) was added. Plates were incubated at room temperature for 1 hour. Two uL of detection mix (Kinase-Glo, Promega; at 4 degree Celsius protected from light) was added and luminescence read by a ViewLux (Perkin Elmer) at 1 second exposure/plate. Data were normalized to the uninhibited (row 31). Additionally, a no enzyme and 5-fold enzyme control was dispensed in row 32, split equally between the two conditions.

outcome, inactive:
CC(=O)Nc1cc2c(s1)c1cnn(Cc3ccccc3F)c(=O)c1n2C
Cc1nc2ccc(S(=O)(=O)N3CCN(S(=O)(=O)c4c(F)cccc4F)CC3)cc2s1
Cc1cc2c(s1)c1cnn(Cc3cccc(F)c3F)c(=O)c1n2C
COc1ccc(S(=O)(=O)N2CCN(S(=O)(=O)c3c(F)cccc3F)CC2)cc1
Cc1cc2c(s1)c1cnn(Cc3cc(C(F)(F)F)cc(Cl)c3F)c(=O)c1n2C
O=S(=O)(NC1CCC(NS(=O)(=O)c2c(F)cccc2F)CC1)c1ccc2c(c1)OCCO2 (stereo not given)
COc1ccc(Cn2ncc3c4sc(C)cc4n(C)c3c2=O)cc1F
Cn1c2ccsc2c2cnn(Cc3ccccc3F)c(=O)c21
Cn1c2cc(C=O)sc2c2cnn(Cc3ccccc3F)c(=O)c21
Cc1cc2c(s1)c1cnn(Cc3ccc(C(F)(F)F)cc3)c(=O)c1n2C
Cn1c2cc(B(O)O)sc2c2cnn(Cc3ccccc3F)c(=O)c21
O=S(=O)(NCCNS(=O)(=O)c1c(F)cccc1F)c1ccc2c(c1)OCCO2
Cn1c2cc(S(C)=O)sc2c2cnn(Cc3ccccc3F)c(=O)c21 (stereo not given)
COc1cc(F)c(S(=O)(=O)N2CCN(S(=O)(=O)c3ccc4c(c3)OCCO4)CC2)c(F)c1
CC(O)c1cc2c(s1)c1cnn(Cc3ccccc3F)c(=O)c1n2C (stereo not given)
Cc1cc2c(s1)c1cnn(Cc3ccccc3F)c(=O)c1n2C
O=S(=O)(NCCCCCNS(=O)(=O)c1c(F)cccc1F)c1ccc2c(c1)OCCO2
Cc1cc2c(s1)c1cnn(Cc3ccc(F)cc3F)c(=O)c1n2C
Cc1cc2[nH]c3c(=O)n(Cc4ccccc4F)ncc3c2s1
O=C(c1c(F)cccc1F)N1CCN(S(=O)(=O)c2ccc3c(c2)OCCO3)CC1
Cc1cc2c(s1)c1cnn(Cc3ccc(F)c(F)c3F)c(=O)c1n2C
O=S(=O)(c1c(F)cccc1F)N1CCN(S(=O)(=O)c2c(F)cccc2F)CC1
O=S(=O)(NC1CCN(S(=O)(=O)c2ccc3c(c2)OCCO3)C1)c1c(F)cccc1F (stereo not given)
Cn1c2cc([N+](=O)[O-])sc2c2cnn(Cc3ccccc3F)c(=O)c21
Cc1cc2c(s1)c1cnn(Cc3ccc(S(C)(=O)=O)cc3)c(=O)c1n2C
Cc1cc2c(s1)c1cnn(Cc3c(F)c(F)cc(F)c3F)c(=O)c1n2C
N#Cc1ccc(S(=O)(=O)N2CCN(S(=O)(=O)c3ccc4c(c3)OCCO4)CC2)cc1
Cc1cc2c(s1)c1cnn(Cc3cccc(Cn4ncc5c6sc(C)cc6n(C)c5c4=O)c3F)c(=O)c1n2C
COc1ccc(S(=O)(=O)N2CCN(S(=O)(=O)c3ccc4c(c3)OCCO4)CC2)cc1
Cn1c2ccsc2c2ncn(Cc3ccccc3F)c(=O)c21
Cc1cc2c(s1)c1cnn(Cc3c(F)cccc3F)c(=O)c1n2C
COc1cc2c(s1)c1cnn(Cc3ccccc3F)c(=O)c1n2C
Cc1ccc(Cn2ncc3c4sc(C)cc4n(C)c3c2=O)c(C)c1
Cc1cc2c(s1)c1cnn(Cc3ccc(C(F)(F)F)cc3F)c(=O)c1n2C
Cn1c2cc(CO)sc2c2cnn(Cc3ccccc3F)c(=O)c21
